Compound activity (PubChem)
An excerpt weighted towards active compounds, which were near 12% of everything screened.
Sfp inh = blocks B. subtilis Sfp PPTase activity. AID 1490. Potency, µM, hits mostly inhibitors. actives 3.5% (n = 310,000). Q9F4F7. Biochemical Sfp PPTase activity, qHTS;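 note: the enzyme is Sfp with the accession as filed and its product quenches rhodamine fluorescence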
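Reaction rates are the 30-min fluorescence difference (ex 525, em 598 nm) in wells containing 15 nM Sfp, 5 uM rhodamine-CoA and 12.5 uM BHQ-2-YbbR at pH 7.6 with 10 mM MgCl2.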
ALDH1A1 block = inhibitors of human aldehyde dehydrogenase 1A1. P00352. Purified ALDH1A1, NADH fluorescence, propionaldehyde substrate. Potency, µM (top dose mostly 75.3 µM), most hits filed as inhibitors. actives 7.3% (n = 220,000). AID 1030; active = well fitted inhibition curve with a large enough effect, not every such curve was filed as active; inconclusive = small, poorly fitted or top-dose-only effect, or another doubt; inactive = no such curve, though single readings can be large or run the other way
RORg inh = inhibitors of mouse ROR gamma transcriptional activity. P51450. Drosophila S2 Gal4-RORgamma UAS-luciferase reporter, 20 h. Potency, µM (titrated, usually from 53.6 µM), most hits filed as inhibitors. actives 5.4% (n = 310,000). AID 2551; note: nearly all actives have a fitted effect of over 60% in size
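A Gal4/UAS one-hybrid system in insect cells: metallothionein-promoter Gal4–ROR gamma fusion plus Photinus luciferase reporter. Copper sulfate 700 uM final, 20 hr ambient incubation, luminescent detection after 10 min with reagent.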
PLK1 PBD block = PLK1 (human) polo-box domain binding inhibition; Plk1 PBD binding of FITC phosphopeptide, fluorescence polarization; Potency, µM, actives largely listed as inhibitors; P53350; AID 720504; actives 2.8% (n = 360,000); note: series mostly up to about 57 µM; nearly all actives have a fitted effect of over 65% in size
Target sequence (P53350 whole entry, looked up, the tested form may be a part): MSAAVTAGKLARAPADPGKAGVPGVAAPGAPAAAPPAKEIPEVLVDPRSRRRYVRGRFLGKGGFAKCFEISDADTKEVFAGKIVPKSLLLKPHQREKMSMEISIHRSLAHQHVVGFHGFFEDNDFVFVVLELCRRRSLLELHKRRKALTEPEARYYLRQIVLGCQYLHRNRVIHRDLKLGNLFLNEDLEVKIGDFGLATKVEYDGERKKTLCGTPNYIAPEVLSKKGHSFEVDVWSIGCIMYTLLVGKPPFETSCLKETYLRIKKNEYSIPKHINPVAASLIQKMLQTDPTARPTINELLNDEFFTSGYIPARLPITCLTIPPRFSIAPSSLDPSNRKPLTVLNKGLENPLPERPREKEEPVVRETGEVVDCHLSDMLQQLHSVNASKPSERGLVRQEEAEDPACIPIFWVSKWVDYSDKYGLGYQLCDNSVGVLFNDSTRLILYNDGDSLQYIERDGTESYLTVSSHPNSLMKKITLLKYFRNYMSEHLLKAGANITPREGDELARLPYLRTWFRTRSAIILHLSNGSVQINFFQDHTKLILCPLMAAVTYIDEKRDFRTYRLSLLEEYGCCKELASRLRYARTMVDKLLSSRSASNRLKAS
Gal4-VP16 FLuc = Gal4-VP16 reporter inhibition counter-screen; Potency, µM (series often up to 53.6 µM), usual class: inhibitors; Drosophila S2 Gal4-VP16 UAS-luciferase, luminescence, 20 h; actives 3.5% (n = 310,000);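 note: Gal4-VP16 expression switched on by copper sulfate through the metallothionein promoter; nearly all actives have a fitted effect of over 50% in size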
Each line names hits and unclear results; the compound was inactive in the other large screens. Unless noted, calls come from the whole dose curve; as a rule, active = well fitted curve in the direction sought with a large enough effect; inconclusive = small, poorly fitted or top-dose-only effect, or another doubt; inactive = no such curve, though single readings can be large; an effect the other way counts as inactive or inconclusive.

N#C/C(=C\c1ccccc1[N+](=O)[O-])C(=O)NC1CCCCC1	Sfp inh 89µM, ALDH1A1 block 7.1µM, RORg inh inconclusive, Gal4-VP16 FLuc 8.9µM
CCC(C)(C)n1nnnc1C(c1cc2cc(OC)ccc2[nH]c1=O)N1CCc2ccccc21 (centres undefined)	ALDH1A1 block inconclusive
CCOc1ccc(S(=O)(=O)NCCC(=O)N2CCN(C(C)=O)CC2)cc1	none (no result: Sfp inh, ALDH1A1 block, RORg inh, Gal4-VP16 FLuc)
COc1ccc(C2Nc3ccccc3C(=O)N2Cc2ccco2)cc1COc1ccc(F)cc1 (centres undefined)	Sfp inh 40µM, ALDH1A1 block 2.5µM, RORg inh inconclusive, Gal4-VP16 FLuc inconclusive
C=CCOc1c(Cl)cc(CNn2cn[nH]c2=S)cc1OC	Sfp inh inconclusive, ALDH1A1 block inconclusive, RORg inh 8.91µM, Gal4-VP16 FLuc inconclusive
Cc1cccc(C)c1NC(=O)C1(C)CN(S(C)(=O)=O)CC(=O)N1Cc1ccc2c(c1)OCO2 (centres undefined)	none (no result: Sfp inh, ALDH1A1 block, RORg inh, Gal4-VP16 FLuc)
O=C(O)c1ccccc1/C=N\N=C1c2ccccc2-c2ccccc21	none (no result: Sfp inh, RORg inh, PLK1 PBD block, Gal4-VP16 FLuc)
O=C(CSc1ccccn1)c1ccc2c(c1)OCO2	PLK1 PBD block inconclusive
CC(NC(=O)c1ccccc1)C(=O)NC1=NCCS1 (centres undefined)	none
Cc1cc(C(=O)CCl)c(C)n1CCc1ccc(Cl)cc1	ALDH1A1 block 0.178µM, RORg inh 12.6µM, PLK1 PBD block inconclusive, Gal4-VP16 FLuc inconclusive
COC(=O)CSc1nc(-c2cccs2)ccc1C#N	Sfp inh 40µM, ALDH1A1 block inconclusive, RORg inh inconclusive, PLK1 PBD block inconclusive
COc1cc([N+](=O)[O-])ccc1NC(=O)CCCOc1ccccc1	RORg inh inconclusive, Gal4-VP16 FLuc inconclusive
COC(=O)Cn1c(CN2CCN(c3ccc(F)cc3)CC2)nc2c1c(=O)n(C)c(=O)n2C	Gal4-VP16 FLuc 2.8µM
CCn1c(/C(C#N)=N/O)nc2ccccc21	ALDH1A1 block 20µM, RORg inh 8.91µM, Gal4-VP16 FLuc inconclusive
O=C(CSc1n[nH]c(-c2ccccn2)n1)Nc1ccc(F)cc1	RORg inh 7.9µM, Gal4-VP16 FLuc inconclusive (no result: ALDH1A1 block)
O=C1C(Cc2ccccc2)Nc2ncnc(N3CCc4ccccc4C3)c2N1Cc1ccccc1 (centres undefined)	PLK1 PBD block 42µM (no result: Sfp inh, ALDH1A1 block, RORg inh, Gal4-VP16 FLuc)
CCCS(=O)(=O)NC(=O)C1(C)CCN(C(=O)c2ccccc2C(F)(F)F)C1 (centres undefined)	none (no result: Sfp inh, ALDH1A1 block, RORg inh, Gal4-VP16 FLuc)
CCCCn1c(-c2ccsc2)nc2c1c(=O)[nH]c(=O)n2CCC	Sfp inh 35µM, ALDH1A1 block inconclusive
CCOC(=O)c1cc(C(C)(C)C)oc1CN	none
O=C1CCNc2ccc(-c3ccccc3)cc21	Sfp inh inconclusive, ALDH1A1 block inconclusive, PLK1 PBD block 9.47µM
CCn1c(SCC#N)nc2c(c1=O)C1(CCCC1)Cc1ccccc1-2	none
COc1ccc2c3c(cccc13)N(C)N=C2C	PLK1 PBD block 21.2µM
Cc1ccc(C(=O)Nc2ncc(C)s2)s1	RORg inh 7.1µM, Gal4-VP16 FLuc inconclusive (no result: ALDH1A1 block)
CC(C)OCCc1cccc[n+]1[O-]	none (no result: Sfp inh, ALDH1A1 block, RORg inh, Gal4-VP16 FLuc)
Cc1ccc(Nc2n[nH]c(=S)s2)cc1	PLK1 PBD block 23.8µM (no result: Sfp inh, ALDH1A1 block, RORg inh, Gal4-VP16 FLuc)
COc1ccc(N2CCN(c3cc(C(=O)NC4CCCCC4)ncn3)CC2)cc1OC	none (no result: Sfp inh, ALDH1A1 block, RORg inh, Gal4-VP16 FLuc)
COc1ccc2c(c1)C(=O)[C@H](OC(=O)Nc1ccc(OC(F)F)cc1)[C@@H](c1ccc(OC)c(Br)c1)O2	none (no result: PLK1 PBD block)
OC(c1ccc(F)cc1)c1nc(-c2cccc(F)c2)cs1 (centres undefined)	none (no result: Sfp inh, ALDH1A1 block, RORg inh, Gal4-VP16 FLuc)
CC(=O)N1CCN(C(=S)Nc2ccc(SC(F)F)cc2)CC1	PLK1 PBD block 21µM
O=c1[nH]c(-c2ccccc2O)nc2ccccc12	none (no result: PLK1 PBD block)
Cc1c(Br)c(O)c(Br)c(O)c1/C=N/n1c(-c2ccccc2)n[nH]c1=S	Sfp inh inconclusive, PLK1 PBD block 2.99µM (no result: ALDH1A1 block)
CC1CCN(Cc2c(C(=O)N/N=C/c3cc(Br)ccc3O)nnn2-c2nonc2N)CC1	RORg inh 3.5µM, Gal4-VP16 FLuc 7.1µM (no result: ALDH1A1 block)
Cc1ccc(-c2cc(-c3ccccc3Cl)c(C#N)c(N)n2)o1	Sfp inh 11µM, ALDH1A1 block inconclusive, RORg inh inconclusive, PLK1 PBD block inconclusive
O=C(CCCC1=NS(=O)(=O)c2ccccc2N1)Nc1ccccc1	none (no result: ALDH1A1 block)
COc1ccc(-n2c(=O)c(-c3cn(C)c4ccccc34)nc3cnc(N4CCOCC4)nc32)cc1	ALDH1A1 block inconclusive (no result: PLK1 PBD block)
Cc1nc2ccccn2c1C(=O)CSc1ccccc1	none
Cc1ccc(NC(=S)N(CCN2CCCCC2)Cc2ccco2)cc1Cl	RORg inh 14.1µM, Gal4-VP16 FLuc inconclusive
COc1ccc(/C=C/C(=O)NC(=S)NNC(=O)c2ccco2)cc1OC	none (no result: ALDH1A1 block)
C=C[C@](C)(O)CCC1C(=C)CC(OC(C)=O)C2C(C)(C)CCCC12C (some centres undefined)	RORg inh 1.1µM (no result: PLK1 PBD block)
Cc1cc(C(=O)CSc2nnc(N)s2)c(C)n1CCc1ccc(Cl)cc1	none
CC(=O)NCCCC[C@H](NC(=O)OC(C)(C)C)C(=O)Nc1ccc2c(C(F)(F)F)cc(=O)oc2c1	none (no result: ALDH1A1 block, PLK1 PBD block)
CC1=C(C(=O)O)N2C(=O)C(NC(=O)c3ccccc3Cl)C2SC1 (centres undefined)	Sfp inh 8.9µM, PLK1 PBD block inconclusive (no result: ALDH1A1 block)
O=C(NCCCc1ccccc1)c1cc(COc2ccc(F)cc2Cl)on1	PLK1 PBD block 30µM (no result: ALDH1A1 block)
S=c1[nH]nc(CSc2nc3ccccc3s2)o1	ALDH1A1 block 17.8µM, RORg inh 14.1µM, PLK1 PBD block inconclusive, Gal4-VP16 FLuc inconclusive
CCOc1ccc(C(C)NC(=O)c2ccccc2F)cc1 (centres undefined)	none
N#C/C(=C\c1c(N2CCOCC2)nc2ccccn2c1=O)S(=O)(=O)c1ccccc1	ALDH1A1 block 12.6µM
O[C@H]1CN(CC2CCCCC2)[C@@H](c2ccc(Cl)cc2)C[C@@H]1n1cc(-c2ccc(F)cc2)nn1	none (no result: Sfp inh, ALDH1A1 block, RORg inh, Gal4-VP16 FLuc)
CCC(NC(=O)C1(C)CC1(Br)Br)c1ccc(C)cc1 (centres undefined)	none
O=C(NCCN1CCOCC1)c1ccc2c(c1)N(Cc1ccccc1F)C(=O)CS2	none
Cc1ccc(C)c(OCC(O)CN2C(C)CCCC2C)c1 (centres undefined)	RORg inh inconclusive, PLK1 PBD block 12µM
CC1CCC2C(=O)N(c3cccc(OS(=O)(=O)c4ccccc4)c3)C(=O)C2C1 (centres undefined)	ALDH1A1 block 13µM
CC(C)C[C@@H](CC(=O)N[C@@H](CCCN)CC(=O)N[C@@H]1CCNC[C@H]1C(=O)N[C@H](CC(=O)N[C@@H](CCC(=O)O)CC(=O)O)Cc1c[nH]c2ccccc12)NC(=O)[C@@H]1CCCC[C@H]1N	none (no result: PLK1 PBD block)
COC(=O)[C@@]1(Cc2ccccc2)[C@H]2c3cc(C(=O)N4CCCC4)n(Cc4ccccc4)c3C[C@H]2CN1C(=O)c1ccccc1	none (no result: PLK1 PBD block)
Cn1c(=O)c2c(nc(CN3CCN(C(=O)c4ccco4)CC3)n2Cc2ccc(F)cc2)n(C)c1=O	ALDH1A1 block 20µM
Cc1cc(C)c(S(=O)(=O)N(C2=NCCS2)S(=O)(=O)c2c(C)cc(C)cc2C)c(C)c1	RORg inh 15.8µM
O=C(CN1C(=O)c2ccccc2C1=O)C(O)CN1C(=O)c2ccccc2C1=O (centres undefined)	none (no result: Sfp inh, ALDH1A1 block, RORg inh, Gal4-VP16 FLuc)
O=C(Oc1ccccc1)N1CCC[C@@]2(CCN(c3ccncc3)C2)C1	none (no result: PLK1 PBD block)
